Source: PMC4336329 (PLoS ONE, 2015)
Screen size: about 310,000 compounds; about 14,000 (4.5%) showed an effect of 50% or more. Effects have a minus sign here. What follows is part of a selection rich in strong results, with near analogues and random picks from the rest.

What follows are compounds tested against human ether-à-go-go-related gene (hERG) potassium channel (human, UniProt Q12809) (assay: primary screen, population patch clamp on CHO cells stably expressing hERG; higher = less effect of the substance).
Sequence of human ether-à-go-go-related gene (hERG) potassium channel (Q12809 whole entry, looked up): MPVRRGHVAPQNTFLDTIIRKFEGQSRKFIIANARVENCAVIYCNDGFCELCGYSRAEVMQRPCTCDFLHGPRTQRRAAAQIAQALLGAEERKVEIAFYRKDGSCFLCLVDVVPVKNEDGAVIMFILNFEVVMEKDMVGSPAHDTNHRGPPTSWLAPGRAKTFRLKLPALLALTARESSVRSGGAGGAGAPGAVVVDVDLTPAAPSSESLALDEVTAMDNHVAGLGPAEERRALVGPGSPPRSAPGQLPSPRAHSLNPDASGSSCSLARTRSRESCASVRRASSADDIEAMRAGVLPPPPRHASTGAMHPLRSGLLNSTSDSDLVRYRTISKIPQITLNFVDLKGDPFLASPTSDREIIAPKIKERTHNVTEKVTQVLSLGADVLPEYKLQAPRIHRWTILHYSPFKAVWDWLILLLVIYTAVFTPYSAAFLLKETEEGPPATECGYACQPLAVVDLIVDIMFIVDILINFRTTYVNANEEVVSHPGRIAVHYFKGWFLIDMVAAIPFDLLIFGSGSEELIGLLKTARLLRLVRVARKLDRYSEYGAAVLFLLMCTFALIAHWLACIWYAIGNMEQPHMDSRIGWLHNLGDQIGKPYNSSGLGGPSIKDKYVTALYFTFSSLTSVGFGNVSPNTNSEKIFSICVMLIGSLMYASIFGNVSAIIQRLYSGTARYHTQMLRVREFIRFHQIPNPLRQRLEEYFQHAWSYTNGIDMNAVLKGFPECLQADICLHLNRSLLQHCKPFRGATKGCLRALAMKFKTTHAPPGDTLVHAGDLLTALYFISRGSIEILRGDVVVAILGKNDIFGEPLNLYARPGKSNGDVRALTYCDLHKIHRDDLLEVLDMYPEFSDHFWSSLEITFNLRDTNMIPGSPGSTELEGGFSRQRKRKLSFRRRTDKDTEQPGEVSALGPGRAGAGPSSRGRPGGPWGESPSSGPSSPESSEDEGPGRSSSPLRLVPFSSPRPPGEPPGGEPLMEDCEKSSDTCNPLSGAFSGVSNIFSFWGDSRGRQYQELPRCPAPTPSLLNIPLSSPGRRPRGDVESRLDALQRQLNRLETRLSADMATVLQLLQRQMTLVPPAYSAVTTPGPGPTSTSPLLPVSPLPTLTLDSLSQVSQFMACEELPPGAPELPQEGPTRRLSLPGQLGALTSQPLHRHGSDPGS
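Note: peak tail current of the secondary pulse compared with the same well before compound.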

Row | SMILES | hERG current change (%, negative = inhibition) at 10uM [%]
1 | Cc1ccc(-n2nnnc2SCC(=O)NCCC2=CCCCC2)c(C)c1 | -13.1
2 | CC(=O)Nc1ccc(C(=O)OC2CCOC2=O)cc1 (stereo not drawn) | 12.5
3 | O=C(CCc1nc(-c2ccccc2F)no1)NCCN1CCOCC1 | 6.22
4 | CC(Sc1nnc(CN2CCCC2)n1Cc1ccccc1)C(=O)Nc1ccccc1 (stereo not drawn) | -43.1
5 | CN1C(=O)NC(c2ccccc2[N+](=O)[O-])C2=C1CCCC2=O (stereo not drawn) | 10.1
6 | COc1ccc(C2Nc3ccccc3C(=O)N2NC(=O)c2ccccc2)cc1OC (stereo not drawn) | 3.24
7 | O=[N+]([O-])c1cccnc1N1CCCCC1 | 5.7
8 | O=C(OCC(=O)N1CCCC1=O)c1nc(Cl)c(Cl)c(Cl)c1Cl | -60.4
9 | CCOc1ccc(/C=C/C(=O)CCC(=O)O)cc1 | 13.5
10 | COc1ccccc1CN1CC(C(=O)N2CCOCC2)CCC1=O (stereo not drawn) | -14.6
11 | Cc1ccc2[nH]c3c(c2c1)CN(C(=O)CN(C)CC1OCCO1)CC3 | 12.7
12 | Cc1cccc(N(C(=O)CNC(=O)c2cccs2)C(C(=O)NC2CCCC2)c2cccnc2)c1 (stereo not drawn) | 1.66
13 | O=C(NNC(=S)Nc1ccccc1)c1cccc(S(=O)(=O)N2CCOCC2)c1 | 15.3
14 | Cc1cc(C(=O)N/N=C/C=C/c2ccc([N+](=O)[O-])cc2)n[nH]1 | -53
15 | Cc1nn(C2CCS(=O)(=O)C2)c(Cl)c1/C=C/C(=O)OCC(=O)c1cc(C)n(-c2ccc(F)cc2)c1C (stereo not drawn) | 4.11
16 | O=C(NCCCN1CCN(c2ccc(F)cc2)CC1)c1cccc(N2CCCC2=O)c1 | -48.5
17 | CCCN(CCC)Cc1c(C(=O)N/N=C/c2ccsc2)nnn1-c1nonc1N | -14.6
18 | CNCC(=O)Nc1ccc(Cl)c(C(F)(F)F)c1 | 17.6
19 | O=C(NC1CC1)c1cc(-c2ccc(Br)cc2)nc2ccccc12 | 0.545
20 | Cc1ccc(OCC(O)CNC2CCCC2)c(C)c1.Cl (stereo not drawn) | 7.48
21 | N#Cc1cccc(CN2CCC(=O)N([C@H](CO)c3ccccc3)CC2)c1 | -4.9
22 | CCN1C(=NCCc2ccccn2)N[C@@H](c2cccc(F)c2)C(C(=O)OC)=C1C | -56.7
23 | c1ccc(CCN2CCC(N3CCN(c4ccccc4)CC3)CC2)cc1 | -66.4
24 | O=C(Nc1ccnn1C1CCN(Cc2c[nH]c3ccccc23)CC1)c1ccccc1 | -44.7
25 | COc1ccc(Cn2c(=S)[nH]c3cc(OC)c(OC)cc3c2=O)cc1 | 20.4
26 | O=C(Nc1ccc(Cl)cn1)c1cccc(S(=O)(=O)N2CCCC2)c1 | -50.9
27 | O=C(O)c1ccc(C2SCC(=O)N2Cc2ccccc2)cc1 (stereo not drawn) | -0.7
